Ten compounds from article PMC5540273 (PLoS ONE, 2017) can be followed below.

The structures appear in SMILES notation.

Some test systems named below: CSNK1G1; CSNK1G2; CSNK1G3; CSNK2A1; CSNK2A2; DAPK1; DAPK2; DAPK3; DDR1; DDR2; DMPK; DYRK1A.
Conditions in all cases: concentration: 1 μM,replicates: in singlicate; n = 1
Another test concerns T1, CTK.
T1 construct: gene MATK

The subject of the next test is T2, DCAMKL1.
T2 construct: gene DCLK1

The next test deals with T3, DCAMKL2.
T3 construct: gene DCLK2

The subject of a further test is T4, DCAMKL3.
T4 construct: gene DCLK3

The next test concerns T5, DLK.
T5 construct: gene MAP3K12

Another test has as its system T6, DMPK2.
T6 construct: gene CDC42BPG

Another test deals with T7, DRAK1.
T7 construct: gene STK17A

A further test relates to T8, DRAK2.
T8 construct: gene STK17B
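Also: KINOMEscan kinase panel screen.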

As for `O=c1[nH]cc(-c2ccc(O)cc2)c2sc(-c3ccncc3)cc12` [GSK1033723], the “%Inh” value is on record as 23% in the test on CSNK1G1; 0% in the test with CSNK1G2; 13% in the test on CSNK1G3; 9% in the test with CSNK2A1; 24% in the test on CSNK2A2; 0% with CTK. Further, the “%Inh” value is 19% in the test on DAPK1; 27% in the test on DAPK2; 30% with DAPK3; 8% in the test on DCAMKL1; 6% with DCAMKL2; 5% in the test on DCAMKL3. The “%Inh” value with DDR1 was found to be 0%; with DDR2, 25%; with DLK, 12%; in the test on DMPK2, 17%; with DMPK, 78%; in the test on DRAK1 it was 31%. The entries for the “%Inh” value with DRAK2 and in the test on DYRK1A were 0% and 90%, respectively.

Consider `Cc1ccc(C(=O)Nc2ccc(Oc3ccc4nc(NC(=O)C5CC5)cn4c3)c(F)c2)c(=O)n1-c1ccccc1`, for which the “%Inh” value in the test on CSNK1G1 worked out at 2%; with CSNK1G2, 0%; with CSNK1G3 it was 0%; in the test on CSNK2A1, 0%; in the test on CSNK2A2, 0%; in the test with CTK it was 0%. In addition, the “%Inh” value is listed as 0% with DAPK1; 0% in the test with DAPK2; 2% in the test on DAPK3; 2% in the test on DCAMKL1; 0% in the test on DCAMKL2; 0% in the test on DCAMKL3. Moreover, the “%Inh” value in the test with DDR1 is 98.2%; with DDR2, 100%; in the test on DLK it was 35%; in the test on DMPK2, 0%; in the test with DMPK, 0%; with DRAK1, 0%. Moreover, the “%Inh” value in the test with DRAK2 was 1%; with DYRK1A, 0%.

Take `CC(=O)Nc1nc2cnc(Nc3cc(NC(=O)c4cccc(CC(C)(C)C#N)c4)ccc3C)nc2s1`: the “%Inh” value in the test with CSNK1G1 is recorded as 14%; in the test on CSNK1G2, 1%; in the test on CSNK1G3, 0%; in the test with CSNK2A1 it was 21%; in the test on CSNK2A2, 21%; in the test with CTK it was 0%. Besides, the “%Inh” value in the test with DAPK1 worked out at 0%; with DAPK2 it was 0%; in the test on DAPK3, 4%; in the test on DCAMKL1, 26%; with DCAMKL2, 5%; with DCAMKL3, 0%. The “%Inh” value in the test on DDR1 worked out at 100%; with DDR2, 97.2%; with DLK, 26%; in the test on DMPK2, 2%; in the test with DMPK it was 0%; in the test with DRAK1, 0%. For the same compound, the “%Inh” value in the test on DRAK2 and with DYRK1A was 0% in each case.

Regarding `Cc1n[nH]c2cc(Nc3ccnc(Nc4cccc(CN5CCOCC5)c4)n3)ccc12` [GW682569], the “%Inh” value stood at 0% in the test on CSNK1G1; 0% with CSNK1G2; 22% in the test on CSNK1G3; 31% in the test with CSNK2A1; 27% in the test with CSNK2A2; 0% in the test on CTK. Also, the “%Inh” value stood at 58% with DAPK1; 25% with DAPK2; 68% in the test with DAPK3; 4% in the test with DCAMKL1; 0% in the test on DCAMKL2; 0% in the test with DCAMKL3. Also, the “%Inh” value is reported as 70% with DDR1; 55% with DDR2; 52% in the test on DLK; 0% with DMPK2; 0% with DMPK; 53% in the test on DRAK1. The “%Inh” value with DRAK2 was 16%; in the test on DYRK1A it was 2%.

On to `FC(F)(F)c1cc(Br)cc(Nc2nccc(-c3cnn4ncccc34)n2)c1` [GW810578], for which the “%Inh” value with CSNK1G1 is on record as 13%; in the test on CSNK1G2 it was 31%; in the test on CSNK1G3 it was 0%; in the test with CSNK2A1, 0%; with CSNK2A2, 32%; in the test with CTK it was 0%. In addition, the “%Inh” value is recorded as 2% in the test with DAPK1; 1% in the test on DAPK2; 18% with DAPK3; 19% with DCAMKL1; 15% with DCAMKL2; 16% in the test on DCAMKL3. The “%Inh” value in the test with DDR1 amounted to 0%; in the test on DDR2 it was 16%; in the test with DLK it was 0%; in the test with DMPK2, 20%; with DMPK it was 15%; in the test on DRAK1 it was 8%. The figures for the “%Inh” value in the test with DRAK2 and in the test on DYRK1A were 36% and 99.6%, respectively.

Consider `C[C@@H]1CNc2c(sc3ccc4nc(-c5ccc(O)cc5)ccc4c23)C(=O)N1`, for which the “%Inh” value in the test with CSNK1G1 was 29%; in the test with CSNK1G2, 38%; with CSNK1G3, 32%; in the test on CSNK2A1, 48%; in the test with CSNK2A2 it was 43%; in the test with CTK, 43%. The “%Inh” value was determined as 35% with DAPK1; 34% in the test on DAPK2; 26% in the test with DAPK3; 37% with DCAMKL1; 0% in the test on DCAMKL2; 54% in the test on DCAMKL3. Besides, the “%Inh” value was 0% in the test on DDR1; 16% in the test with DDR2; 0% in the test on DLK; 0% in the test with DMPK2; 0% in the test on DMPK; 100% in the test on DRAK1. In addition, the “%Inh” value in the test with DRAK2 stood at 100%; in the test with DYRK1A, 98.9%.

Consider `Cl.Nc1n[nH]c2cc(-c3ccccn3)ccc12` [GSK2189892], for which the “%Inh” value with CSNK1G1 turned out to be 11%; with CSNK1G2, 0%; with CSNK1G3 it was 31%; with CSNK2A1, 0%; with CSNK2A2, 0%; in the test with CTK, 0%. The “%Inh” value in the test with DAPK1 is listed as 0%; in the test on DAPK2, 0%; in the test on DAPK3, 19%; with DCAMKL1, 19%; in the test with DCAMKL2 it was 0%; in the test with DCAMKL3, 0%. The “%Inh” value came out at 16% in the test with DDR1; 0% in the test on DDR2; 4% in the test on DLK; 0% in the test on DMPK2; 0% in the test on DMPK; 37% in the test on DRAK1. The “%Inh” value turned out to be 0% in the test on DRAK2 and 10% in the test on DYRK1A.

In the case of `O=C1NCCc2[nH]c(-c3ccncc3)cc21`, the “%Inh” value came out at 51% in the test with CSNK1G1; 93.7% in the test on CSNK1G2; 83% in the test with CSNK1G3; 64% in the test with CSNK2A1; 59% with CSNK2A2; 24% with CTK. Moreover, the “%Inh” value with DAPK1 came out at 77%; with DAPK2, 66%; in the test on DAPK3, 81%; in the test with DCAMKL1 it was 16%; in the test with DCAMKL2, 0%; in the test with DCAMKL3, 91.8%. Also, the “%Inh” value in the test on DDR1 is 17%; in the test with DDR2, 0%; with DLK, 8%; with DMPK2 it was 0%; in the test with DMPK, 13%; with DRAK1, 97.2%. Further, the “%Inh” value in the test with DRAK2 came to 100%; in the test on DYRK1A it was 99.7%.

As to `O=C(NCC1CC1)c1ccc(-c2cc(C(=O)NC3CC3)ccc2F)cc1` [GW810445], the “%Inh” value with CSNK1G1, in the test with CSNK1G2, in the test on CSNK1G3, in the test with CSNK2A1, in the test with CSNK2A2 and with CTK was 0% in each case. The “%Inh” value with DAPK1 is 0%; with DAPK2, 3%; in the test with DAPK3 it was 19%; with DCAMKL1, 0%; in the test on DCAMKL2, 22%; in the test with DCAMKL3, 0%. Moreover, the “%Inh” value with DDR1 was 0%; in the test with DDR2 it was 35%; with DLK, 12%; in the test with DMPK2 it was 0%; with DMPK, 0%; with DRAK1 it was 0%. The “%Inh” value in the test with DRAK2 and in the test with DYRK1A was 0% throughout.

Turning to `Cc1ccn2nc(-c3ccc(F)cc3)c(-c3ccncc3)c2c1.Cl` [GW457859], the “%Inh” value is on record as 29% in the test on CSNK1G1; 12% in the test on CSNK1G2; 31% in the test with CSNK1G3; 0% in the test on CSNK2A1; 14% in the test with CSNK2A2; 0% in the test with CTK. In addition, the “%Inh” value was 15% with DAPK1; 6% in the test with DAPK2; 0% with DAPK3; 10% with DCAMKL1; 0% with DCAMKL2; 0% in the test on DCAMKL3. Further, the “%Inh” value in the test with DDR1 was determined as 75%; with DDR2 it was 82%; in the test on DLK, 44%; in the test with DMPK2 it was 75%; with DMPK it was 0%; with DRAK1 it was 2%. Besides, the “%Inh” value in the test with DRAK2 and in the test on DYRK1A was 0% throughout.
